sPLA2-III inh: Inhibits HGIII-sPLA2 liposome hydrolysis, primary screen; Q9NZ20; QFRET BODIPY PC-A2 liposome hydrolysis, fluorescence; inhibition, % at 12.2 µM; 0.56% of 370,000 active;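 active = inhibition above mean plus 3 SD of compounds lying within the high and low control bounds, cut at about 19% in these data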;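 note: 0% = median of test compound wells and 100% = no enzyme DMSO wells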
Target sequence (Q9NZ20 whole entry, looked up): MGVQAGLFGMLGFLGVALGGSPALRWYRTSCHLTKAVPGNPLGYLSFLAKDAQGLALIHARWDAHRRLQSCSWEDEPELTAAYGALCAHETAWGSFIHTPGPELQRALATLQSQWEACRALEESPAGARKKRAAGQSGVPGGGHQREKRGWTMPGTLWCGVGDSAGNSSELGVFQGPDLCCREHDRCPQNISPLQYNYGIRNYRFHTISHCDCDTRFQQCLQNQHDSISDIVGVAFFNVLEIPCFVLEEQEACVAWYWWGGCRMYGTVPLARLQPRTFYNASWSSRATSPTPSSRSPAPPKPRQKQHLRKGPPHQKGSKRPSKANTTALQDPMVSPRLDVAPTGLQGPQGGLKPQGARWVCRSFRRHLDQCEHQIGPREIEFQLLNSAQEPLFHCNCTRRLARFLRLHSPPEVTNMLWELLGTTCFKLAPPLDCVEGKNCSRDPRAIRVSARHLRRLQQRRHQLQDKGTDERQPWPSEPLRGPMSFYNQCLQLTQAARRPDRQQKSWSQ
SKN-1 block: inhibitors of C. elegans SKN-1 | C. elegans VP596 Pgst-4::GFP/RFP ratio, acrylamide-induced, 24 h | inhibition, % at 21.8 µM | 0.49% of 360,000 active;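 active = interference check ratio from 0.5 to 1.5 plus GFP to RFP signal ratio inhibition reaching or exceeding a fixed threshold, cut at about 30% in these data, passing the limit was not always enough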
SUMO Mot1 rescue: blocks SUMOylation pathway, rescuing yeast Mot1-301 growth; growth rescue, % at 18.8 µM; 1% of 320,000 active; S. cerevisiae Mot1-301 growth rescue, ATP luminescence, 38.5C; percent above DMSO median, 100 means doubled; AID 2716;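 active = every valid replicate shows activation above 250% relative to neutral control wells; inactive = the rest, any valid replicate at or below 250%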;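 note: OY570 slx delta 5 strain wells were the positive control but not used for scaling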
Efflux pump inh: inhibitors of Candida antifungal efflux pumps expressed in yeast; S. cerevisiae Candida pump triplex, Nile Red efflux; inhibition, % at 10 µM; 0.44% of 330,000 active; AID 485275;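 active = plate passing quality check with inhibition over a set limit, or well fluorescence over plate mean plus 4 SD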;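 note: Nile Red retained in pooled yeast measured as flow cytometry median fluorescence; 0% = buffer negative control and 100% = Enniatin B positive control; higher means more Nile Red kept so more efflux inhibition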
Cmpd fluor yeast: compound fluorescence in yeast efflux pump counter-screen | 4% of 1,700 active | shares compounds with Efflux pump inh | fluorescence ratio to DMSO, % at 10 µM | AID 588517 | S. cerevisiae AD/pABC3, flow cytometry;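 active = fluorescence ratio to DMSO above its plate's cutoff, the plate mean ratio plus 5 SD, cut at about 210% in these data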;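 note: unstained yeast with no Nile Red so the signal is compound autofluorescence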
CaMdr1 efflux inh: inhibitors of Candida albicans Mdr1 efflux pump; shares compounds with Efflux pump inh; S. cerevisiae AD/CaMDR1, Nile Red efflux, flow cytometry; inhibition, % at 10 µM; 1% of 1,700 active; AID 588518; in the data active = inhibition above about 26%;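 note: 0% = DMSO vehicle and 100% = reference inhibitor; higher means more Nile Red retained so more efflux inhibition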
Cdr2 pump inh: Candida Cdr2 efflux pump inhibition. shares compounds with Efflux pump inh. S. cerevisiae AD/CaCDR2, Nile Red retention, flow cytometry. Nile Red retention ratio vs DMSO, % at 10 µM. 4% of 1,700 active. AID 588520; in the data active = Nile Red retention ratio vs DMSO above about 190%;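 note: higher ratio means more blocking of Cdr2 efflux of the dye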
Cdr1 pump inh: Candida Cdr1 efflux pump inhibition. shares compounds with Efflux pump inh. S. cerevisiae AD/CaCDR1, Nile Red efflux, flow cytometry. inhibition, % at 10 µM. 1% of 1,700 active. AID 588522;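 active = inhibition above the screen-wide mean plus twice its standard deviation, cut at about 32% in these data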
Starred values were filed as active, the others as inactive; · = no result shown. Only some compounds are listed: those with a hit (about 2.2% of all), similar ones and a draw of the others.

SMILES	sPLA2-III inh	SKN-1 block	SUMO Mot1 rescue	Efflux pump inh	Cmpd fluor yeast	CaMdr1 efflux inh	Cdr2 pump inh	Cdr1 pump inh
Cn1cc(C(c2ccccn2)c2cn(C)c3ccccc23)c2ccccc21	-1	21	213	57*	88	86*	103	32*
CCC(=O)N1CCC1(C)C(=O)Nc1cnc2ccccc2c1 (configuration not stated)	5	6	·	·	·	·	·	·
Cc1ccc(NC(=O)Cn2c(=O)c(C)nc3ccccc32)cc1	1	-3	11	0	·	·	·	·
CC(C)C[C@H](NC(=O)C1CCCC1)C(=O)N1CCC[C@H]1C(=O)NCc1ccccc1	-1	·	·	·	·	·	·	·
C/C(=C/c1c[n+](Cc2ccc3c(c2)OCO3)c(N)[nH]1)Cn1[nH]c(=O)n(-c2ccccc2)c1=O	3	·	·	·	·	·	·	·
O=C(Cc1cccs1)N1CCN=C1SCc1ccccc1Cl	-4	3	-1	1.0*	93	0	103	10
C/C(=N\NC(=O)c1nnn(-c2nonc2N)c1CSc1ccccc1)c1ccc2c(c1)OCO2	-1	2	-4	1.0*	105	0	119	0
CCc1cc2c(=O)n(Cc3ccccc3)c(SC3CCOC3=O)nc2s1 (configuration not stated)	-32	10	-7	0.9*	98	0	112	0
COc1ccc(NS(=O)(=O)c2cc(NC(=O)c3cccnc3Cl)ccc2N2CCCC2)cc1	-3	9	·	0.5*	116	0	99	0
O=C(CCCc1ccccc1)N=C1SC2CS(=O)(=O)CC2N1c1ccccc1 (configuration not stated)	8	0	-19	0	·	·	·	·
CS(=O)(=O)c1ccc(Cl)c(NC(=O)c2cccc(Br)c2)c1	6	-17	4	5.8*	100	0	90	0
Cc1c(NC(=O)CSc2ccccn2)c(=O)n(-c2ccccc2)n1C	7	9	143	0	·	·	·	·
O=C(N/N=C/c1coc2ccccc2c1=O)c1ccccc1	-2	9	2	0	·	·	·	·
NS(=O)(=O)c1ccc(NC(=O)C(Sc2ccccc2)c2ccccc2)cc1 (configuration not stated)	-45	-3	8	0	·	·	·	·
S=C(NCCCN1CCOCC1)N1CCN(c2nc(-c3ccccc3)cs2)CC1	3	6	-4	1.3*	89	0	97	0
Cc1ccc(C(=O)N2CCC3(CC2)Oc2ccc(Cl)cc2C(=O)C32CC(c3cccnc3)=NO2)s1 (configuration not stated)	-11	3	-22	0	111	0	127	0
COc1ccc(NC2=C(c3ccc(OC)cc3)C(=O)c3ccccc32)cc1	8	15	9	0	·	·	·	·
Cc1nc(C(=O)Nc2ccc(Cl)cc2Cl)nn1-c1cc(OC(C)C)c(Cl)cc1Cl	7	-4	-24	1.3*	113	0	105	0
Oc1ccc(-c2n[nH]c(=S)n2Cc2ccco2)cc1	5	19	-5	0	·	·	·	·
Cc1cc(C)n(-c2nc(-c3ccccc3)cs2)n1	-6	6	-5	0	·	·	·	·
Cc1ccc(NC(=S)NC(=O)c2ccccc2)cc1NC(=S)NC(=O)c1ccccc1	3	16	19	0.7*	105	0	97	0
Cc1ccc(C)c(OCCCC(=O)O)c1	9	-3	83	0	·	·	·	·
Cc1ccc(Nc2c(-c3ccc(N4CCOCC4)cc3)nc3ncccn23)cc1	7	-11	-27	0.9*	108	0	106	0
COc1cc(OC)c(OC)cc1/C=N/NC(=O)C[n+]1ccccc1	4	8	-1	7.6*	93	0	83	0
Cc1cc(S(=O)(=O)N2CCOCC2)ccc1OCC(=O)Nc1ccc(Br)cc1F	-1	1	142	0.9*	110	0	96	0
SMILES	sPLA2-III inh	SKN-1 block	SUMO Mot1 rescue	Efflux pump inh	Cmpd fluor yeast	CaMdr1 efflux inh	Cdr2 pump inh	Cdr1 pump inh
CN1OC[C@@H]2CN(C(=O)C3CCCCC3)[C@H](c3ccc(N4CCCCC4)cc3)C[C@@H]21	0	·	·	·	·	·	·	·
CN(C)c1ccc(N2C(=NC(=O)CCc3ccccc3)SC3CS(=O)(=O)CC32)cc1 (configuration not stated)	1	-1	-2	1.0*	121	1	99	0
O=C(CN1C(=O)NC2(CCCCC2)C1=O)N1CCN(S(=O)(=O)c2cccc([N+](=O)[O-])c2)CC1	-1	10	4	0	·	·	·	·
Cc1ccc(N/N=C/c2ccncc2)cc1	-2	10	27	0	·	·	·	·
CCn1c(/C=C/c2ccc(O)c(O)c2)nc2ccccc2c1=O	-5	1	280	1.0*	144	2	105	2
COc1ccc(-c2nnc(NC(=O)c3ccc(F)cc3)o2)cc1	1	-1	-9	1.0*	100	0	125	0
Cc1sc2nc(SCC(=O)NCCOCCO)nc(N)c2c1C	-5	6	325	0	·	·	·	·
O=C(Nc1ccccc1-c1nnc(SCc2ccc(Cl)cc2)o1)c1ccccc1	2	13	-10	0.5*	100	0	118	0
Cc1cccc(Nc2cc(=O)[nH]c(=O)[nH]2)c1	1	-8	4	6.5*	102	0	116	0
CC(=O)Nc1ccc(-c2cn3cc(C)ccc3n2)cc1	-2	-6	0	6.5*	99	0	89	0
Cc1nn2c3c(cnc2c1-c1ccccc1)C(=O)CCC3	-2	2	4	0.6*	106	0	103	0
O=C(COC(=O)c1ccc(Br)cc1)NCCN1C(=O)CSC1=O	-23	-8	-7	0	112	0	99	0
CCOC(=O)c1nc(Nc2cccc(C)c2)c2ccccc2n1	-2	18	-11	0	·	·	·	·
O=C(NCCCc1ccncc1)C1CCC(=O)N(Cc2ccc(Cl)cc2)C1 (configuration not stated)	6	4	-3	0	·	·	·	·
COC(=O)C1=C(C)N(c2cc(C)cc(C)c2)/C(=C/c2ccc(O)cc2)C1=O	-19	15	-9	0.7*	114	0	101	0
Cc1ccc(NC(=O)CCNS(=O)(=O)c2ccc3[nH]c(=O)oc3c2)c(Cl)c1	-7	7	5	0	·	·	·	·
CCCCn1c(=N)n(CC(O)COc2ccc(C)cc2)c2ccccc21 (configuration not stated)	1	-5	-7	1.2*	116	0	110	0
Cc1nc2sc3c(c2c(=O)[nH]1)CCC3	-2	-14	-9	0	·	·	·	·
CCOCCCNC(=O)/C(C#N)=C/c1ccc([N+](=O)[O-])o1	-3	25	-9	0.9*	247	0	129	0

Compound activity from PubChem.
